In all, about 5,500 compounds went through this assay and about 2,000 (36%) were called active. Not shown: some 18% with an inconclusive outcome. No stated cut-off is given here; in the data, active means normalized growth mostly below about 0.91 (no sharp cut-off); inconclusive means no clear call, values can overlap the other calls; inactive means mostly above about 0.92. The list shows a part of the results.
Assay: chemical genetic growth profiling, strain panel (AID 1159580);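 further: tested at 20 µM; growth read once vehicle control cultures reached saturation at 30 °C; 1 = growth at the plate median or of vehicle wells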
Conditions: S. cerevisiae deletion strains, growth OD
[1] = locus YHR030C, strain SLT2, stronger effect = lower value
[2] = locus YHR079C, strain IRE1, stronger effect = lower value
[3] = locus YJL095W, strain BCK1, stronger effect = lower value
[4] = locus YJR066W, strain TOR1, stronger effect = lower value
[5] = locus YLR113W, strain HOG1, stronger effect = lower value
[6] = locus YNL183C, strain NPR1, stronger effect = lower value
[7] = locus YOR231W, strain MKK1, stronger effect = lower value
[8] = locus YPL256C, strain CLN2, stronger effect = lower value

Measured: normalized growth

COc1ccc(-c2oc3ccccc3c(=O)c2OC)cc1
inactive: [1] 0.882 | [2] 0.897 | [3] 0.909 | [4] 0.829 | [5] 0.934 | [6] 0.836 | [7] 0.901 | [8] 0.894

COc1ccc(-c2oc3cc(OC)c(OC)c(OC)c3c(=O)c2OC)cc1OC
inactive: locus YAL021C, strain ccr4, stronger effect = lower value 0.98 | locus YAL026C, strain drs2, stronger effect = lower value 0.957 | locus YAL030W, strain snc1, stronger effect = lower value 0.979 | locus YBL061C, strain skt5, stronger effect = lower value 0.998 | locus YBR009C, strain hhf1, stronger effect = lower value 0.966 | locus YBR023C, strain chs3, stronger effect = lower value 0.986 | locus YBR171W, strain sec66, stronger effect = lower value 0.972 | locus YBR231C, strain swc5, stronger effect = lower value 0.968 | locus YBR279W, strain paf1, stronger effect = lower value 0.983 | locus YCL011C, strain gbp2, stronger effect = lower value 0.972 | locus YCL016C, strain dcc1, stronger effect = lower value 1 | locus YCL061C, strain MRC1, stronger effect = lower value 0.993 | locus YCL069W, strain vba3, stronger effect = lower value 0.977 | locus YCR088W, strain abp1, stronger effect = lower value 0.976 | locus YDL005C, strain med2, stronger effect = lower value 0.981 | locus YDL040C, strain nat1, stronger effect = lower value 0.982 | locus YDR001C, strain nth1, stronger effect = lower value 0.978 | locus YDR069C, strain doa4, stronger effect = lower value 0.972 | locus YDR137W, strain rgp1, stronger effect = lower value 0.966 | locus YDR159W, strain sac3, stronger effect = lower value 0.966 | locus YDR195W, strain ref2 0.982 | locus YDR297W, strain sur2, stronger effect = lower value 0.984 | locus YDR334W, strain swr1, stronger effect = lower value 0.97 | locus YDR335W, strain msn5, stronger effect = lower value 0.982 | locus YDR392W, strain spt3, stronger effect = lower value 0.767 | locus YEL003W, strain gim4, stronger effect = lower value 0.973 | locus YEL037C, strain rad23, stronger effect = lower value 0.956 | locus YEL061C, strain CIN8 (second series), stronger effect = lower value 0.971 | locus YER015W, strain faa2, stronger effect = lower value 0.99 | locus YER016W, strain bim1, stronger effect = lower value 0.986 | locus YER111C, strain swi4, stronger effect = lower value 0.976 | locus YER155C, strain BEM2 (second series), stronger effect = lower value 0.932 | locus YFR010W, strain ubp6, stronger effect = lower value 0.96 | locus YGL167C, strain pmr1, stronger effect = lower value 0.983 | locus YGL173C, strain kem1, stronger effect = lower value 0.996 | locus YGL227W, strain vid30, stronger effect = lower value 0.976 | locus YGL240W, strain doc1, stronger effect = lower value 0.973 | locus YGL253W, strain hxk2, stronger effect = lower value 0.92 | locus YHR013C, strain ard1, stronger effect = lower value 0.956 | locus YHR027C, strain rpn1, stronger effect = lower value 1 | [1] 1.03 | [2] 1.01 | locus YHR142W, strain chs7, stronger effect = lower value 0.933 | locus YJL092W, strain hpr5, stronger effect = lower value 0.966 | locus YJL095W, strain BCK1 (second series), stronger effect = lower value 0.987 | [3] 0.972 | locus YJL115W, strain asf1, stronger effect = lower value 0.986 | locus YJL129C, strain trk1, stronger effect = lower value 0.979 | locus YJL154C, strain vps35, stronger effect = lower value 0.974 | locus YJL164C, strain tpk1, stronger effect = lower value 0.974 | locus YJL166W, strain qcr8, stronger effect = lower value 0.978 | locus YJL187C, strain SWE1, stronger effect = lower value 0.981 | [4] 1 | locus YKL160W, strain elf1, stronger effect = lower value 0.998 | locus YKR026C, strain gcn3, stronger effect = lower value 0.976 | locus YKR091W, strain srl3, stronger effect = lower value 0.985 | locus YLL001W, strain dnm1, stronger effect = lower value 1 | locus YLL026W, stronger effect = lower value 0.989 | locus YLL041C, strain sdh2, stronger effect = lower value 0.977 | locus YLR027C, strain aat2, stronger effect = lower value 0.986 | [5] 0.902 | locus YLR221C, strain rsa3, stronger effect = lower value 1.01 | locus YLR258W, strain gsy2, stronger effect = lower value 0.994 | locus YLR262C, strain YPT6 (second series), stronger effect = lower value 0.95 | locus YLR320W, strain mms22, stronger effect = lower value 0.99 | locus YLR342W, strain FKS1, stronger effect = lower value 0.959 | locus YLR357W, strain rsc2, stronger effect = lower value 0.96 | locus YLR370C, strain arc18, stronger effect = lower value 0.986 | locus YLR384C, strain iki3, stronger effect = lower value 0.996 | locus YML120C, strain ndi1, stronger effect = lower value 0.97 | locus YMR058W, strain fet3, stronger effect = lower value 0.971 | locus YMR125W, strain sto1, stronger effect = lower value 0.964 | locus YMR129W, stronger effect = lower value 0.976 | locus YMR205C, strain PFK2, stronger effect = lower value 0.997 | locus YMR231W, strain pep5, stronger effect = lower value 0.992 | locus YNL071W, strain lat1, stronger effect = lower value 0.969 | [6] 0.956 | locus YNL209W, strain ssb2, stronger effect = lower value 0.993 | locus YNL248C, strain rpa49, stronger effect = lower value 0.967 | locus YNL322C, strain KRE1 (second series), stronger effect = lower value 0.989 | locus YNR049C, strain mso1, stronger effect = lower value 0.982 | locus YOR001W, strain rrp6, stronger effect = lower value 0.938 | locus YOR070C, strain gyp1, stronger effect = lower value 0.983 | locus YOR080W, strain dia2, stronger effect = lower value 0.987 | locus YOR083W, strain WHI5, stronger effect = lower value 0.998 | locus YOR106W, strain vam3, stronger effect = lower value 0.991 | [7] 1.02 | locus YOR265W, strain rbl2, stronger effect = lower value 0.987 | locus YOR270C, strain vph1, stronger effect = lower value 0.863 | locus YOR290C, strain snf2, stronger effect = lower value 0.953 | locus YPL051W, strain arl3, stronger effect = lower value 1 | locus YPL078C, strain atp4, stronger effect = lower value 0.977 | locus YPL106C, strain sse1, stronger effect = lower value 0.969 | locus YPL240C, strain hsp82, stronger effect = lower value 0.995 | [8] 1
